# Assay results: the supplement of paper PMC6555819
# Key:
# Experiment in all cases: PBM binding z-score (relative to random genomic background probes); higher = stronger binding; sequences stand for … in GC…GCGATTGACAGCGTAGAATGAAGG
# [1] = system: FXR:RXRa (NR concentration 270 nM, RXRa partner concentration 90 nM)
# How it was run: (§1)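 Probes were double-stranded and carried 34-nt variable regions with direct-repeat seeds, single-nucleotide variants, half-site ablations and random human genomic background sequences, printed on custom Agilent 4×180K protein-binding microarrays. Arrays were incubated 1 h with ligand-free nuclear receptor dimers in PBS pH 7.4, 2% milk, 0.02% Triton X-100, 1 mM DTT, 0.2 mg/mL BSA and 0.4 mg/ml salmon testes DNA. Antibodies against each partner (one per run) detected binding, and scanned fluorescence was regression-normalized. Binding z-scores use the random background probes as reference.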
# [2] = system: LXRa:RXRa (NR concentration 270 nM, RXRa partner concentration 90 nM)
# How it was run: as §1
# [3] = system: LXRa homodimer (NR concentration 270 nM)
# How it was run: as §1
# [4] = system: LXRb:RXRa (NR concentration 270 nM, RXRa partner concentration 90 nM)
# How it was run: as §1
# [5] = system: LXRb homodimer (NR concentration 270 nM)
# How it was run: as §1
# [6] = system: PPARa:RXRa (NR concentration 270 nM, RXRa partner concentration 90 nM)
# How it was run: as §1
# [7] = system: PPARg:RXRa (NR concentration 180 nM, RXRa partner concentration 90 nM)
# How it was run: as §1
# [8] = system: PPARg:RXRa 270nM:90nM, anti-RXR (NR concentration 270 nM, RXRa partner concentration 90 nM)
# How it was run: as §1
# [9] = system: PPARg:RXRa 30nM:10nM, anti-RXR (NR concentration 30 nM, RXRa partner concentration 10 nM)
# How it was run: as §1
# [10] = system: PPARg:RXRa 90nM:30nM, anti-RXR (NR concentration 90 nM, RXRa partner concentration 30 nM)
# How it was run: as §1
Sequence,PBM binding z-score [1],PBM binding z-score [2],PBM binding z-score [3],PBM binding z-score [4],PBM binding z-score [5],PBM binding z-score [6],PBM binding z-score [7],PBM binding z-score [8],PBM binding z-score [9],PBM binding z-score [10]
AGAATGACGTTAAGATCAGGGAAACAGAATACAT,-0.19,-0.216,-0.265,-0.142,-0.294,-0.223,0.69,-0.0483,0.359,0.136
CCTGCTGGGCCACGAAAGGTCATTGATTCAGTGA,3.41,5.49,4.48,4.19,0.0525,4.2,1.59,3.23,0.385,2.27
ATCTCTAGGTAACAAGTTCGGTGAAAGAGAGGAC,0.656,0.804,0.56,0.383,0.814,0.973,1.13,1.67,0.766,1.35
CCTATTAGTTGAACATAAGGGCAACCGAAGCTCG,0.402,0.518,0.603,0.454,0.71,0.594,0.576,0.441,0.18,0.415
AGTCAAAGTGCAGGACGAGGTAACGTAAAGCACG,-0.105,-0.155,-0.419,-0.641,-0.89,0.169,1.06,1.03,0.301,0.389
GCTAGCAGGCCATTTAGGTCACTCAATGACGGGC,0.265,-0.00867,-0.241,-0.158,-1.25,1.67,0.871,0.498,-0.134,0.454
TCTATTAGGTGATTAGGGCAACCGAAACAGCGGA,0.654,0.587,0.0646,0.425,0.526,1.86,2.13,2.98,3.56,2.97
TCATAAAGGTAATACAGGTGAAAGTCGGCATCTA,1.53,2.4,0.378,1.49,0.311,2.48,1.23,3,4.29,3.61
ATCTCTAGGTAAGACTCAGTTCAGTGCAGAACGC,0.385,0.334,0.807,0.371,0.594,0.349,0.209,0.0288,0.281,0.195
GCTTACTGGTCAAAGGTTATAGCATGAATAGAAT,2.63,2.93,0.195,2.9,-0.146,4.95,8.22,7.6,6.04,7.95
GCTAGCAGGCCATTCGGGTCACTCAATGACGGGC,1.03,0.603,-0.377,0.577,-1.07,1.9,0.695,0.555,-0.392,0.105
CGAACGAGGGTATGAGTTGATAGCAAATGCCGAT,-0.386,-0.2,-0.268,-0.396,-0.567,-0.124,0.652,0.353,-0.0706,0.292
AGGATGAGGTTATTAAGATCAGGGAATTGCGGTC,2.1,1.84,0.789,1.65,0.764,2.29,1.06,1.24,0.391,0.788
TAGCTTAGGTCAGATCGGGCCAGTATACGCTATA,2,1.41,-0.333,0.69,0.0114,1.96,0.531,0.891,0.0799,0.412
CCTTACGGGTCACTGACAGGTTATATCATTTGGA,5.35,4.27,0.675,3.82,-0.0554,5.14,4.29,4.13,1.54,2.98
ATATGTAGGTTAGCTGGGGGCATTCAGACTAGGC,0.978,3.73,0.963,4.51,9.63,4.09,4.83,4.61,2.3,3.72
TCTTGTAGATCAACAGGAGGTTAAGAAAGATCGA,0.227,1.19,0.133,0.709,-0.3,1.22,-0.0134,1.2,2.19,1.56
CGTCCAAGGTCATAGGAGGTTAGTGAAGACAGAT,7.23,6.11,2.12,4.77,0.715,5.61,4.92,5,2.04,3.54
TCTTGTAGATCACAGGTTAAGAAAGCCGAAGCCT,0.701,0.575,-0.161,0.714,-0.0792,2.09,2.74,4.44,3.81,4.64
TATACAGGGTCAAAGACCAGAGTACGAATGTCGA,7.01,5.81,2.11,4.83,2.31,5.9,6.65,5.94,3.43,5.01
ACTAGTTGGTCAGCTGCGGTCACACACAATTCGG,0.216,0.737,1.43,0.671,0.37,0.527,0.606,0.528,-0.0871,0.128
CCTCGGAAGACAGAAGGTCAGAGCTGTCCGCTTT,0.995,1.6,0.422,1.25,-0.462,1.69,-0.302,0.238,-0.803,-0.38

Sequence,PBM binding z-score [1],PBM binding z-score [2],PBM binding z-score [3],PBM binding z-score [4],PBM binding z-score [5],PBM binding z-score [6],PBM binding z-score [7],PBM binding z-score [8],PBM binding z-score [9],PBM binding z-score [10]
TCTTGTAGATCAACAGGAGGTGAAGAAAGATCGA,0.155,0.134,-0.343,0.298,-0.585,0.798,-0.0204,1.4,2.7,2.04
TCTTGTAGATCACCAGGTTAAGAAAGCTGGCCAA,0.657,0.602,-0.148,0.696,0.00375,1.47,0.304,2.21,3.04,2.67
CCTCGGAGAACAGAAGGTCAGAGCTGTCCGCTTT,1.13,1.7,0.757,1.3,-0.0418,1.85,-0.162,0.587,-0.776,0.369
CAACCTAGGTCAAGGTCAAAGTCGGTTTGTGCCA,6.38,5.56,3.63,4.92,1.07,5.51,5.92,5.74,2.75,4.69
GGAACGAGGGCATTCGAGTTGATAGTATGGCGAT,1.62,1.71,-0.324,0.436,-0.544,1.62,1.13,1.22,0.197,0.753
ACAGACCGGTGATGAAGGTAACTCAGGCTATCAT,-0.208,-0.192,-0.177,-0.283,-0.429,-0.318,0.549,0.0547,-0.0977,-0.129
GCTAGTAGATCAAGGTTAAGAAAGACTAAGCTAA,0.0668,0.637,-0.651,0.372,-0.999,1.46,1.22,2.22,0.524,1.57
GCTGCTAGGTCAGCTTGGTCAGCTAACGGGTACG,1.35,0.704,-0.534,0.334,0.0113,1.22,0.479,0.718,-0.549,-0.0941
AATACAGGGTCAATAGGCCAGAGTAGGTACGAAT,6.54,5.03,0.816,3.72,0.669,5.72,6.47,5.46,2.53,4.61
CCTACTGGGCCATTCAGAGGTCAGTGATCATATG,0.991,1.94,2.35,1.78,-0.442,2.54,1.47,1.99,0.391,1.29
CCTGCTAGGTCAATGGTCAGCTATAGCAGCTCGC,2.7,2.23,0.0531,1.44,0.0202,3.06,4.45,4.91,2.6,4.71
TCAGACAGGTGAAGGTATCTCAGGTACGCAGTCG,0.108,0.719,-0.00263,0.477,-0.0583,0.944,0.741,2.22,3.93,3.03
CGTCCAAGGTCATAGGAGGTCAGGGAAGACAGAT,7.91,7.63,5.15,6.25,0.687,6.17,6.03,5.99,2.83,4.83
CGTCCAAGGTCATAGGTCAGTGAAGAGATGACGG,7.34,5.78,1.65,4.74,1.02,6.22,7.76,7.27,5.12,7.07
CCAGACAAGTGAAAGGTAACTCAGTCTGGTACGC,-0.0838,0.254,-0.234,0.206,-0.315,1.07,1.42,2.61,0.692,1.77
AGAATGAGGTTAACATCAGGGAAACAGAATACAT,2.93,2.97,-0.211,2.21,-0.23,4.3,3.36,3.34,1.39,2.46
TCTTGTAGATCAGCAGGTTAAGAGAGCTGGCCAA,-0.327,-0.11,-0.629,0.359,-0.638,0.689,-0.415,1.35,2.45,1.77
TCAGACAGGTAAAGGTAACTCAGGTACGCAGTCG,1.07,3.02,0.16,1.79,0.229,1.48,1.11,2.56,4.03,3.14
TCTTGCAGATCAATAGAGGTTAAGAAAGTGCGCT,0.606,3.34,0.219,2.04,-0.44,1.9,-0.17,1.1,1.84,1.35
CCAGACAGGTCAGAAGGTAACTCAGCCTCGATTA,2.82,2.29,0.142,1.7,-0.0467,3.15,1.84,2.26,0.435,1.4
TAGACTAGGTCATGGGCCAGTATACCACGCGAAC,3.63,2.6,0.103,1.81,0.438,4.41,7.24,6.34,4.78,6.07
CGAACTAGGTCATCCAGGACAGGGAATACATTGA,4.45,2.35,0.51,1.85,0.035,4.75,7.8,6.18,3.9,5.82
